Molecules are shown by their SMILES. “And” between values parts separate entries of the source, which are not always exact repeats. Identical values can stand only once. Screen size: about 290,000 compounds; about 11,000 (3.8%) were called active. The sample holds actives, similar compounds and a random draw of the others, so the mix is not that of the screen.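 Rule for the calls: active = mean replicate inhibition above about 79%, with every replicate also reaching it (limit read from the data); inconclusive = only one of the two criteria met; inactive = mean below limit and not every replicate reaching it.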

The target of the assay is FAD-linked sulfhydryl oxidase ALR (Homo sapiens) (UniProt P55789). The assay can be described thus: inhibitors of human ALR sulfhydryl oxidase, primary screen, biochemical, H2O2 detection, HRP-luminol luminescence, single point (AID 485317). Conditions: purified ALR, DTT oxidation, hits give high values, concentration not given here.
Chain of FAD-linked sulfhydryl oxidase ALR (Homo sapiens) (P55789 whole entry, looked up): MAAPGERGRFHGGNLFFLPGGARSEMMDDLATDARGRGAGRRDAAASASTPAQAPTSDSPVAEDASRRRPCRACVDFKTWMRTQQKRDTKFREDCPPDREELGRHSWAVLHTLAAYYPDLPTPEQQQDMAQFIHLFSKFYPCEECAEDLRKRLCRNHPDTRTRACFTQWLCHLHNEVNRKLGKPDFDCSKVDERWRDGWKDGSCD
For orientation: inhibition means the drop in the measured response relative to a control, in per cent. As for `Cn1cccc1C(=O)OCC(=O)NCCc1ccccc1`, the inhibition was 5.56% (inactive).
Then `Cc1cc(O)c(C2(O)C(=O)Nc3ccccc32)cc1C` (centres undefined), with 16.1% (inactive); and `O=C1NC(Cc2ccc(O)cc2)c2nc3ccc(Cl)cc3c(=O)n2-c2ccccc21` (centres undefined), with 1.75% (inactive).
In the case of `CN(C(=O)COC(=O)c1ccc(Br)o1)c1c(N)n(Cc2ccccc2)c(=O)[nH]c1=O` it was -5.35% (inactive).
Then `Cn1nc(-c2ccc(Cl)cc2)c2cc(C(=O)NCc3ccco3)sc21`, with 86.8% (active).
Regarding `CC(C)(C)N1CC(c2nc3ccccc3n2Cc2ccc(F)cc2)CC1=O` (centres undefined), the inhibition is -2.5% (inactive).
Then `CN(C)C(CNC(=O)CCCOc1ccccc1)c1ccco1` (centres undefined), with 3.18% (inactive); and `CC1CCN(C2=NC(=O)/C(=C/c3cn[nH]c3-c3ccccc3)S2)CC1`, with 28.2% (inactive); and `Nc1c(N(CCCO)C(=O)C2CCCC2)c(=O)[nH]c(=O)n1Cc1ccccc1`, with 2.17% (inactive).
`CCOC(=O)[C@H]1[C@H]2COc3ccccc3[C@@H]2N2C(=O)CN(Cc3ccccc3)C(=O)[C@@]12C`: the inhibition is -1.27% (inactive).
With `C(=N/Nc1cc(N2CCOCC2)nc(N2CCOCC2)n1)/c1ccccc1`, the inhibition is 34.6% (inactive).
Then `CN(C(=O)CN1C(=O)/C(=C/c2ccc(Cl)cc2)SC1=S)C1CCS(=O)(=O)C1` (centres undefined), with -8.19% (inactive); and `COc1ccc(-c2nnc(SC(=O)N3c4ccccc4Sc4ccccc43)o2)cc1`, with 94.9% (active).
Take `COc1cccc(-c2nc(CS(=O)CC(=O)NCc3ccc(F)cc3)c(C)o2)c1` (centres undefined): the inhibition was 98.8% (active).
Then `O=C(CSc1nccn1-c1cccc(F)c1)NC1CCCC1`, with -4.77% (inactive); and `CN(C)CCCN(C(=O)c1ccc(S(=O)(=O)N2CCCCCC2)cc1)c1nc2cc3c(cc2s1)OCCO3`, with -4.06% (inactive).
In the case of `S=C(NCCc1ccccc1)NCc1ccccc1Cl` it was 5.1% (inactive); in that of `CCc1nnc(NS(=O)(=O)c2ccc(NC(=O)c3cccc(OC(F)(F)C(F)F)c3)cc2)s1`, 88.3% (active).
For `O=C(CN1CCN(c2ccc(O)cc2)CC1)Nc1cc(S(=O)(=O)N2CCOCC2)ccc1Cl`, the inhibition was 94.9% (active).
Then `COc1ccccc1C(=O)NCC(=O)OCC(=O)NNC(=O)c1ccc(Br)cc1`, with 0.892% (inactive); and `Cc1ccc(C)c(C(=O)COC(=O)Cn2[nH]c(=O)c3ccccc3c2=O)c1`, with -2.55% (inactive); and `CCOc1ccc(-n2c(SCC(=O)Nc3cc(C(=O)O)ccc3Cl)nc3ccccc3c2=O)cc1`, with -3.41% (inactive).
Turning to `C=CCn1c(P(C)(=O)O)nc2ccccc21`, the inhibition is -17.7% (inactive) and -5.83% (inactive).
Then `CC(=O)Nc1ccc(NC(=O)COC(=O)c2ccccc2C(=O)c2ccccc2)cc1`, with 0.353% (inactive); and `Cc1ccc(NC(=O)CSCC(=O)Nc2sccc2C#N)cc1`, with 98.7% (active).
Then `Cc1ccc2c(c1)C1CN(C)CCC1N2S(=O)(=O)c1cccc(F)c1` (centres undefined), with 22.1% (inactive); and `CCCc1cc(=O)[nH]c(SCC(=O)c2cc(C)n(CCC)c2C)n1`, with 96% (active).
Then `COc1cccc(NC(=O)C(=O)c2cn(CC(=O)N3CCOCC3)c3ccccc23)c1`, with 4.42% (inactive); and `COC(=O)c1ccc(COC(=O)CNC(=O)c2cccc(OC)c2)o1`, with 0.754% (inactive).
Turning to `CCCCn1c(N)c(N(CCOC)C(=O)c2cccc(S(=O)(=O)N3CCCCC3)c2)c(=O)[nH]c1=O`, the inhibition is -6.18% (inactive).
Then `CCCn1c(C2CCCN2c2nc(-c3ccc(OC)cc3)cs2)nc2ccccc21` (centres undefined), with -0.584% (inactive); and `COc1ccc(C)cc1NC(=O)c1cc(-c2ccccc2)nc2c1cnn2C(C)C`, with -1.17% (inactive); and `O=C(/C=C/c1ccc([N+](=O)[O-])cc1)NCCSCc1ccco1`, with 98.4% (active).
In the case of `COc1cc(OC)c(C(=O)Nc2ccccc2-c2ccccc2)cc1OC` it was -1.64% (inactive); in that of `COc1cc(OC)c(C(=O)Nc2ccc(N(C)C)cc2)cc1OC`, 99.6% (active); in that of `COc1ccc(Cl)cc1C(=O)Nc1ccc(N(C)C(C)=O)cc1`, -1.72% (inactive).
`Cc1ccccc1SCC(=O)OCC(=O)N1CC(=O)Nc2ccccc21`: the inhibition is -7.18% (inactive).
Then `COC(=O)CSc1ncnc2c1cnn2-c1ccc(C)cc1C`, with 96.9% (active).
In the case of `Cc1ccc(-n2ncc3c(=O)[nH]cnc32)c(C)c1` it was -6.83% (inactive); in that of `COc1ccc(-n2ncc3c(SCC(=O)NNC(C)=O)ncnc32)cc1`, -1.15% (inactive); in that of `Cc1c(C(=O)Nc2ccccn2)oc2ccc(Br)cc12`, 1.89% (inactive).
Then `CCOC(=O)c1c(-c2ccc(C)cc2)csc1/N=C(\C)C1=C(O)c2ccccc2C1=O`, with 1.75% (inactive).
In the case of `O=C(CNC(=O)c1ccccc1F)OCC(=O)c1c[nH]c2ccccc12`, the inhibition is -4.95% (inactive).
Then `Cc1ccsc1/C=C1\SC(N2CCOCC2)=NC1=O`, with -15.8% (inactive); and `Cc1ccc(N2C(=O)C3C(c4ccccc4)(C2=O)C3(c2ccccc2)c2ccccc2)cc1` (centres undefined), with -4.39% (inactive); and `Cc1nnc(SCC(=O)N2CCN(c3ccccc3)CC2)n1-c1ccccc1`, with 46.1% (inactive).
Then `O=C(COC(=O)COc1ccccc1F)Nc1cccc(S(=O)(=O)N2CCCCC2)c1`, with -10.2% (inactive).
Then `Cc1ccc2nnn(Cc3cccc(C(C)(C)C)c3O)c2c1`, with 14.7% (inactive).
`O=C1CN(C(=O)COC(=O)/C=C/c2ccc(F)cc2)c2ccccc2N1`: the inhibition is -2.48% (inactive).
Then `COc1ccc(CN2CCN(C(=O)c3cc(C4CC4)nn3-c3ccccc3)CC2)cc1F`, with -3.02% (inactive); and `CN(CC(=O)NCCc1ccc(S(N)(=O)=O)cc1)CC(=O)Nc1ccc(Cl)cc1`, with -9.18% (inactive); and `CCN(C(=O)COC(=O)Cc1c(F)cccc1Cl)c1c(N)n(Cc2ccccc2)c(=O)[nH]c1=O`, with -2.58% (inactive).
In the case of `Cn1c(SCC(=O)Nc2cccc(O)c2)nnc1-c1ccc(S(=O)(=O)N2CCOCC2)cc1` it was 16.7% (inactive).
Then `COc1cc(OC)cc(C(=O)NNC(=O)CNC(=O)c2ccc(Br)o2)c1`, with 7.85% (inactive); and `O=C(Nc1ccc(N2CCOCC2)cc1)c1cccc(S(=O)(=O)N2CCOCC2)c1`, with 13.1% (inactive); and `COCCNC(=O)c1ccc(-n2c(SCc3cccnc3)nc3ccccc3c2=O)cc1`, with -2.07% (inactive).
`CCCCn1nc(C(=O)Nc2cccc(C(=O)NC3CC3)c2)c2ccccc2c1=O`: the inhibition was -0.223% (inactive).
Then `C[C@H](CO)N1C[C@H](C)[C@@H](CN(C)S(=O)(=O)c2ccc(F)cc2)Oc2ccc(NC(=O)CCC(F)(F)F)cc2C1=O`, with -3.84% (inactive).
In the case of `CCCCn1c(N)c(N(CCOC)C(=O)COc2c(C)cccc2C)c(=O)[nH]c1=O` it was -2.66% (inactive); in that of `Cc1noc(NS(=O)(=O)c2ccc(NC(=O)C34CCC(CC3)C4)cc2)c1C`, 6.47% (inactive); in that of `Cc1cc(NC(=O)CSCc2nc(-c3cccc(Cl)c3)oc2C)no1`, 96.6% (active).
In the case of `COc1ccccc1-c1nn(Cc2ccccc2)cc1C(=O)N1CCN(c2ncccn2)CC1` it was 1.87% (inactive); in that of `CCOc1ccc(C(C)=O)cc1COC(=O)CN1C(=O)NC2(CCCC2)C1=O`, -0.483% (inactive); in that of `Cc1cc(C)cc(NC(=O)CSCc2cnn(-c3ccccc3)c2-n2cccc2)c1`, -4.84% (inactive).
With `Cc1ccc(Nc2c3c(nc4ccccc24)CCC3)cc1`, the inhibition is 98.4% (active).
On to `CC(C)(C)NC(=O)NCc1ccco1`, for which the inhibition was 6.08% (inactive).
As to `CCOc1ccc(NS(=O)(=O)c2ccc(C(=O)NCC(c3ccccc3OC)N3CCCC3)cc2)cc1` (centres undefined), the inhibition is 0.447% (inactive).
In the case of `C=CCn1c(C2CC(=O)N(c3ccc(C)cc3)C2)nc2ccccc21` (centres undefined) it was 87.3% (active); in that of `COc1ccc(Cc2nnc(SCC(=O)N(c3ccccc3)C(C)C)n(N)c2=O)cc1`, -4.76% (inactive).
In the case of `CCN1C(=O)[C@@H]2[C@@H](c3ccc(-c4cccc(Cl)c4)cc3)N3CCC[C@@]3(C(=O)OC)[C@@H]2C1=O` it was -0.179% (inactive).
Then `CC(OC(=O)c1ccc2noc(-c3ccccc3)c2c1)C(N)=O` (centres undefined), with 2.68% (inactive); and `CC(C)Cn1c(N)c(C(=O)COC(=O)C2CCCN2C(=O)c2cccs2)c(=O)n(C)c1=O` (centres undefined), with -23.1% (inactive); and `Cc1ccc(-n2[nH]c(C)c(/C=N/NC(=O)c3cccc([N+](=O)[O-])c3)c2=O)cc1C`, with 97% (active).
Take `C=CCn1c(SCc2cccc(F)c2)nc2cc(C(=O)N3CCC(C(N)=O)CC3)ccc2c1=O`: the inhibition is 82.8% (active).
On to `COc1ccc(C(=O)NCc2ccccc2C)cc1S(=O)(=O)NC1CCCC1`, for which the inhibition was -15.1% (inactive).
Then `Cc1cccc(N(CC(O)CN(C)C)S(=O)(=O)c2ccccc2)c1` (centres undefined), with -4.54% (inactive); and `CCOc1cc(/C=N/NC(=O)c2cc(-c3ccccc3)nc3ccccc23)ccc1O`, with 12.6% (inactive).
In the case of `COc1cccc(C(O)Cc2nc3ccccc3n2C)c1OC` (centres undefined) it was 2.27% (inactive); in that of `CCN(C(=O)CSc1cccc[n+]1[O-])c1ccccc1`, -7.12% (inactive).
In the case of `CN(C)c1ccc(NC(=O)CN2C3CCCC2CC(NC(=O)c2ccccc2)C3)cc1` (centres undefined) it was 99.7% (active); in that of `COc1cc(OC)cc(-c2nc3nc(C)c(CCC(=O)NCc4ccco4)c(C)n3n2)c1`, 0.656% (inactive).
For `O=C(NC1CCCCC1)c1ccc(CNc2c(N3CCOCC3)c(=O)c2=O)cc1`, the inhibition was 96.3% (active).
In the case of `COC(=O)Cc1ccc(OC(=O)C2CCN(S(=O)(=O)c3ccc(OC)c(OC)c3)CC2)cc1` it was -4.72% (inactive); in that of `CCCCCCSc1ccc(-c2nc3ccc(Cl)cn3c2NCc2ccccc2)cc1`, -0.616% (inactive).
In the case of `Cc1ccc(N=C2NC(=O)/C(=C/C=C/c3ccco3)S2)cc1C` it was 88.6% (active).
In the case of `CN(c1ccccc1)S(=O)(=O)c1ccc(C(=O)N2CCN(c3ccccc3Cl)CC2)cc1` it was -8.17% (inactive); in that of `CCn1c(Cc2ccc(OC)cc2)nnc1SCC(=O)Nc1ccc(N2CCOCC2)cc1`, 39.5% (inactive).
As to `C=CCC1(C(=O)N(C)Cc2ccccc2)CCN(C(=O)OC(C)(C)C)CC1`, the inhibition is -25% (inactive).
In the case of `C=CCn1c(SCc2csc(C)n2)nc2scc(-c3ccc(C)o3)c2c1=O` it was 16.6% (inactive); in that of `COC(=O)c1[nH]c2ccc(Br)cc2c1NC(=O)Oc1ccccc1`, 97.3% (active); in that of `CN(C)C(=O)N=NC(=O)N(C)C`, -21.7% (inactive).
In the case of `COc1ccc(/C=C(\C#N)C(=O)OCC(=O)N(C)C2CCS(=O)(=O)C2)cc1` (centres undefined) it was 5.52% (inactive); in that of `C=CCC[C@H](Cc1ccc(F)cc1)C(=O)OC[C@H](C)NC(=O)[C@H](CC=C)CC(=O)N(CCO)Cc1ccccc1`, 2.24% (inactive); in that of `O=C(COC(=O)c1cc(S(=O)(=O)N2CCOCC2)ccc1F)NC1CC1`, -8.45% (inactive).

The record behind these values is PubChem BioAssay AID485317 (Broad Institute, 2010).
